TrxR1 substrate: rat thioredoxin reductase 1 substrate activity. 390,000 tested, 0.01% active. O89049. AID 588456. Potency, µM (titrated, usually from 114 µM), for inactives: at the highest dose activity change, negative = substrate turnover. purified TrxR1 substrate turnover, NADPH consumption readout; also: nearly all actives have a fitted effect of over 50% in size
Target sequence (O89049 whole entry, looked up): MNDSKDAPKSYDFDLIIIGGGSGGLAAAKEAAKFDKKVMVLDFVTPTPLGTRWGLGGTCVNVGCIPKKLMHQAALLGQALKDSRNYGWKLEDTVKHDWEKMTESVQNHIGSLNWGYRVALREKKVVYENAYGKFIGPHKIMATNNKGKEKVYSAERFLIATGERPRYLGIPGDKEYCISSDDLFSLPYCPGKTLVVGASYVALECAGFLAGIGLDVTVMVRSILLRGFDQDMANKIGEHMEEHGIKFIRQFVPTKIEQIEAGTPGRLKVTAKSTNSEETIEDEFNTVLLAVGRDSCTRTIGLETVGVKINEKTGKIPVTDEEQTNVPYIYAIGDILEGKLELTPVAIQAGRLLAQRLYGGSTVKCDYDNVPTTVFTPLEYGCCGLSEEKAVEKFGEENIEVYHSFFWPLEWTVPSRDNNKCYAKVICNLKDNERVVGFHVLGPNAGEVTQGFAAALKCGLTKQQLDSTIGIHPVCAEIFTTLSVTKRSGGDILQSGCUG
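Rat TrxR1, dispensed at 90 nM, was prereduced with 400 uM NADPH (final) for 5 min at ~22 deg C, then incubated with compound 15 min before 400 uM selenite. A first-read NADPH fluorescence drop versus no-compound background flagged substrates.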
TrxR1 inh: rat TrxR1 inhibition | O89049 | recombinant rTrxR1, NADPH fluorescence consumption, selenite substrate | Potency, µM (top dose mostly 114 µM), for the others: at the top dose activity change, negative = inhibition, usual class: inhibitors | 390,000 tested, 1% active | AID 588453; also: nearly all actives have a fitted effect of over 65% in size
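Rat TrxR1 (90 nM in the dispensed reagent) was pre-reduced with 400 uM NADPH for 5 min at room temperature, then incubated with compound for 15 min. After 400 uM selenite was added, NADPH fluorescence (Ex 340/Em 450 nm) was followed for 8 min.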
VDR inh: inhibitors of human vitamin D receptor. P11473. VDR-SRC2-3 peptide fluorescence polarization, 2 h. Potency, µM, inactives show max response, negative = inhibition, usual class: inhibitors. 400,000 tested, 0.93% active
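Fluorescence polarization assay measuring small-molecule disruption of VDR binding to the coregulator peptide SRC2-3. Compounds were pin-transferred (23 nl) into the reagent mix and incubated 2 h at room temperature before reading.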
KAT2A inh: GCN5L2 (KAT2A) acetyltransferase inhibition. Potency, µM (top dose mostly 58.9 µM), for inactives: top-dose activity change, negative = inhibition, actives largely listed as inhibitors. AID 504327. 390,000 tested, 0.21% active. GCN5L2 HAT assay, ThioGlo1 CoA-SH fluorescence
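Preincubate 20nM GCN5L2 with compound 15 min, RT → add 50uM ThioGlo1 + 75uM H3(1-25) + 70uM acetyl-CoA → read fluorescence 0 and 20 min. Primary qHTS; fluorescent artifacts likely.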
Numbers without * were called inactive; u = inconclusive; x = no result shown; ! = a repeat was not active; [ ] = remark or other dose. Most compounds without a hit are left out; they make up all but 1.8% or so of the library. Calls follow the shape of the dose curve; as a rule, active = well fitted curve in the direction sought with a large enough effect; inconclusive = small, poorly fitted or top-dose-only effect, or another doubt; inactive = no such curve, though single readings can be large; an effect the other way counts as inactive or inconclusive. % is scaled to controls: 0 for no effect and ±100 for the full control effect; potency is read from the fitted curve at half-maximal effect.

SMILES | TrxR1 substrate | TrxR1 inh | VDR inh | KAT2A inh
COc1cccc(-n2nnnc2S(C)(=O)=O)c1 | 5.3% | 3.16µM* | 44.7µM* | 0.0%
COc1ccc(N2C(=O)CC(Sc3ccccc3C(=O)O)C2=O)c([N+](=O)[O-])c1 (configuration not stated) | 2.7% | 70.8µM* | -36.2% | -0.3%
O=C(c1csnn1)N1CCC2(CCN(Cc3ccccc3)CC2)CC1 | x | x | -11.3% | 11.7%
CCCCC/C=C\C/C=C\C/C=C\C/C=C\CCCC(=O)C(F)(F)F | x | x | 28.2µM* | -18.5%
COc1ccc(-n2nc(C#N)c(Cl)cc2=O)cc1 | -0.3% | 6.31µM* | u | -9.1%
O=C(O)C(c1ccccc1)N1C(=O)/C(=C\c2ccc(-c3ccccc3Cl)o2)SC1=S (configuration not stated) | -8.9% | 1.8%[57.1 µM] | 50.1µM* | u
CC(C)(C)n1ncc2c(=O)n(Cc3ccccc3Cl)cnc21 | -2.1% | 0.6% | x | x
COc1cccc(-n2c(=O)c3c(C)c(C(=O)N(C)C)sc3n(CC(=O)Nc3ccc(C)cc3Cl)c2=O)c1 | 1.1%[57.1 µM] | 16.1%[57.1 µM] | 19.6% | -3.6%
CCc1ccc(C(=O)Cn2ncc(Cl)c(Cl)c2=O)cc1 | 5.8% | -30.2% | 25.1% | -6.0%
Oc1ccc(N=Nc2ccccc2)o1 | -10.9% | 31.6µM* | 89.1µM* | -5.3%
CCc1ccc(-c2nc3c(=O)n(C)c(=O)nc-3n(CC)n2)cc1 | 35.5µM* | -16.3% | u | x
COc1ccc(C(C[N+](=O)[O-])c2c(-c3ccccc3)cc3ccccn23)c(OC)c1 (configuration not stated) | -8.8% | u | 70.8µM* | -10.2%
COc1cccc(NC(=O)CN2C(=O)CSc3ccc(S(=O)(=O)N4CCCC4)cc32)c1 | -10.1% | 12.4% | 0.5% | -10.3%
CSCC[C@@H]1NC(=O)[C@@H](NC(=O)[C@H](CCCNC(=N)N)NC(=O)[C@H](CC(C)C)NC(=O)[C@H](CCSC)NC(=O)[C@H](CC(=O)O)NC(=O)[C@H](Cc2ccccc2)NC(=O)[C@@H](N)CC(=O)O)CSSC[C@@H](C(=O)N[C@@H](Cc2c[nH]c3ccccc23)C(=O)N[C@@H](CCC(N)=O)C(=O)N[C@@H](Cc2ccc(O)cc2)C(=O)O)NC(=O)[C@@H]2CCCN2C(=O)[C@H](CCCNC(=N)N)NC(=O)[C@H](Cc2ccccc2)NC(=O)[C@H](C(C)C)NC(=O)[C@H](CCCNC(=N)N)NC(=O)CNC(=O)[C@H](CC(C)C)NC1=O | x | x | x | -14.4%
C/C=C/C=C\C(=O)Nc1cccc(C2=NOC3(C2)C[C@H](C(N)=O)N(C(=O)CC#N)C3)c1 (some centres not stated) | 1.2% | 22.4µM* | -4.8% | 26.7%
COc1c(C)c2c(c(O)c1CC=C(C)CCC(=O)OCCN1CCOCC1)C(=O)OC2 | x | x | -5.5% | 0.2%
CCOC(=O)C1=C(C)N=C2SC(C(=O)OC)=CC(=O)N2C1c1cccc(OC)c1 (configuration not stated) | -19.8% | -26.6% | -11.0% | -5.3%
COc1ccc2c(c1O)C(=O)c1ccccc1C2=O | x | x | x | 1.6%
CC(=O)c1ccc(NS(=O)(=O)c2cccc(S(=O)(=O)c3ccc(Cl)cc3)c2)cc1 | -5.5% | 1.0% | 2.3% | -21.2%
Cc1ccsc1/C=C1/C(=O)NN(c2ccccc2)C1=O | -7.5% | 9.9%[57.1 µM] | -28.0% | -12.5%
CCOc1ccc(Nc2nc3cc(S(=O)(=O)N(CC)CC)ccc3o2)cc1 | 9.9%[57.1 µM] | -18.6%[57.1 µM] | 79.4µM* | -12.0%
CN1CCc2c(sc3c2C(=O)NC(c2ccc(OC(=O)c4ccc(C(C)(C)C)cc4)cc2)N3)C1 (configuration not stated) | 11.3% | -4.0% | 22.9% | -16.5%
Clc1nssc1=Nc1ccc(Br)cc1 | 4.4%[57.1 µM] | -17.1%[57.1 µM] | 35.5µM* | 8.91µM*
CCN(CC)CCNC(=O)CSc1nc2nc(C)c(Cc3ccccc3)c(C)n2n1 | 5.4% | 23.9% | -10.3% | 1.6%
CCc1ccc(NC(=O)Cn2c(=O)n(Cc3ccc(C)cc3)c(=O)c3cccnc32)cc1 | 26.2% | 44.8% | 11.1% | 3.7%
SMILES | TrxR1 substrate | TrxR1 inh | VDR inh | KAT2A inh
C=CC(=O)N1C/C(=C/c2ccccc2)C(=O)/C(=C\c2ccccc2)C1 | 3.5%[11.4 µM] | 3.98µM* | u | x
NC(=S)NN=C1c2ccccc2-c2c(F)c(F)c(F)c(F)c21 | -10.1% | 56.2µM* | 79.4µM* | x
CCN(CC)c1ccc(/C=C/C(=O)c2cccnc2)cc1 | -11.2% | 3.3% | 11.6% | -9.5%
COc1cccc(/C=N/NC(=S)Nc2cccc(S(=O)(=O)N(C)C)c2)c1 | 3.8% | -18.4% | 79.4µM* | 4.3%
Cc1ccc2[nH]c(=O)c(CN(Cc3ccco3)S(=O)(=O)c3c(C)ccc4nsnc34)cc2c1 | 12.6% | 28.2µM* | -11.5% | -10.8%
OC(Cc1ccc2ccccc2n1)c1c(Cl)cccc1Cl (configuration not stated) | -2.4%[0.0914 µM] | -0.5% | x | x
C=C(CC[C@]12OC(C(=O)O)C(O)(C(=O)O)C(C(=O)O)(O1)C(OC(=O)/C=C/[C@@H](C)C[C@@H](C)CC)C2O)[C@@H](OC(C)=O)[C@H](C)Cc1ccccc1 (some centres not stated) | 3.4% | 6.9% | x | x
COc1cccc(-c2n[nH]c(=S)n2Cc2ccco2)c1 | -6.2% | 39.8µM* | u | 6.4%
CN(C(=O)c1ccco1)c1ccccc1C(=O)O | 0.8% | -2.1% | -4.8% | 0.1%
OC(CN1CCCCC1)c1ccccc1 (configuration not stated) | 1.3% | -1.6% | x | x
O=c1c2cccc(Cl)c2nc2n1Cc1ccccc1-2 | 2.9%[57.1 µM] | u | 79.4µM* | u
Cc1ccc(CNC(=O)c2cn(C3CCCCC3)c(=O)c3c2c2ccccc2n3C)o1 | 11.8% | 3.98µM* | 79.4µM* | -19.1%
C=Cc1c(C)c2cc3[nH]c(cc4nc(cc5nc(cc1[nH]2)C(C)=C5CCC(=O)O)C(CCC(=O)O)=C4C)c(C)c3C=C | 11.2%[57.1 µM] | 5.32µM*! | 14.1µM* | -13.6%

Compound activity (PubChem BioAssay)
